What was measured:
Experiment in all cases: log2 ratio of Biotin-Ahx-Ub-VS probe labelling (fragment/DMSO); higher = less target engagement (more negative = stronger competition), active = hit call of the paper (q ≤ 0.05, log2 ratio ≤ -1)
Conditions in all cases: compound concentration: 200 uM; treatment time: 3 h
USP42 = target: T1, USP42 (UniProt Q9H9J4)
T1 sequence (whole entry): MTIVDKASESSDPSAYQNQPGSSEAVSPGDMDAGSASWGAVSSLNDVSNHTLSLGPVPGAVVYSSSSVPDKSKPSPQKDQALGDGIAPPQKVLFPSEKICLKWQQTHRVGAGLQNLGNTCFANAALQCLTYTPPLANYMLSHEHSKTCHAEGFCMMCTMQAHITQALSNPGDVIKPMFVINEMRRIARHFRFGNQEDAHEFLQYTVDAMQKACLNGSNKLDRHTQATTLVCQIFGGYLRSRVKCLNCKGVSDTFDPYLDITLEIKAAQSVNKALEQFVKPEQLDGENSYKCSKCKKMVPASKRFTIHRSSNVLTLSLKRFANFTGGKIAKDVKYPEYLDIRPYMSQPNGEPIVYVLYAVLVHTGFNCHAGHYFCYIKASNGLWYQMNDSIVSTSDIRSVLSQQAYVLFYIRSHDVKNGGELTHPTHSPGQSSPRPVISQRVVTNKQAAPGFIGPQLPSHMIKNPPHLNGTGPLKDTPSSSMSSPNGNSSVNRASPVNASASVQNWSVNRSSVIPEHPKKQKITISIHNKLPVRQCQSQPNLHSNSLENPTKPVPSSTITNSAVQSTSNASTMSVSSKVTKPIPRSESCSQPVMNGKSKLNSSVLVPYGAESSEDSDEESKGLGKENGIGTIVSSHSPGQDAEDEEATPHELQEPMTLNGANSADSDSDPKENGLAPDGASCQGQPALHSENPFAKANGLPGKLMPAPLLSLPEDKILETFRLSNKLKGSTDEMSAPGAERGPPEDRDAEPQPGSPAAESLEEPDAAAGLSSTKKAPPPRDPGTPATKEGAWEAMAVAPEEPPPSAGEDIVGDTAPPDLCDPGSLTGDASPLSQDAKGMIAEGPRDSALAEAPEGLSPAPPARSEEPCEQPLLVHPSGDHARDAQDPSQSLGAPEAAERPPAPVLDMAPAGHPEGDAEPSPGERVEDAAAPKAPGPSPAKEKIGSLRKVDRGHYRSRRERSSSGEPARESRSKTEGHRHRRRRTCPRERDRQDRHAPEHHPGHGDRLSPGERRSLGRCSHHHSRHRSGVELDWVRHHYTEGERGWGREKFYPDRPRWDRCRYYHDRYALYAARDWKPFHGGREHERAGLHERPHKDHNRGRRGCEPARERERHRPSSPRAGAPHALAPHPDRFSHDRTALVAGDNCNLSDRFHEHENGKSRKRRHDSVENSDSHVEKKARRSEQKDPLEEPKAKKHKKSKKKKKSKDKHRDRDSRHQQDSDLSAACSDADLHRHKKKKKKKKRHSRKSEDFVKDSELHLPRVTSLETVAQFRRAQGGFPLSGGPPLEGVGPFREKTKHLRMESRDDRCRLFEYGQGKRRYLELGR
Outline: (§1)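 Fragment (200 µM) or vehicle was incubated for 3 h with triplicate HEK293T lysate samples of 495 µg, which were then treated with Biotin-Ahx-Ub-VS at 0.5 µM final for 1 h. Labelled DUBs were enriched on NeutrAvidin, digested with LysC and trypsin, and analysed by diaPASEF LC-MS/MS. Values are average log2 fragment/vehicle ratios from an unpaired t-test on global-median-normalised Spectronaut label-free quantities, using proteins with ≥2 unique peptides.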

USP46 = USP46 (UniProt P62068)
Outline: as §1

USP47 = target: T2, USP47 (UniProt Q96K76)
T2 sequence (whole entry): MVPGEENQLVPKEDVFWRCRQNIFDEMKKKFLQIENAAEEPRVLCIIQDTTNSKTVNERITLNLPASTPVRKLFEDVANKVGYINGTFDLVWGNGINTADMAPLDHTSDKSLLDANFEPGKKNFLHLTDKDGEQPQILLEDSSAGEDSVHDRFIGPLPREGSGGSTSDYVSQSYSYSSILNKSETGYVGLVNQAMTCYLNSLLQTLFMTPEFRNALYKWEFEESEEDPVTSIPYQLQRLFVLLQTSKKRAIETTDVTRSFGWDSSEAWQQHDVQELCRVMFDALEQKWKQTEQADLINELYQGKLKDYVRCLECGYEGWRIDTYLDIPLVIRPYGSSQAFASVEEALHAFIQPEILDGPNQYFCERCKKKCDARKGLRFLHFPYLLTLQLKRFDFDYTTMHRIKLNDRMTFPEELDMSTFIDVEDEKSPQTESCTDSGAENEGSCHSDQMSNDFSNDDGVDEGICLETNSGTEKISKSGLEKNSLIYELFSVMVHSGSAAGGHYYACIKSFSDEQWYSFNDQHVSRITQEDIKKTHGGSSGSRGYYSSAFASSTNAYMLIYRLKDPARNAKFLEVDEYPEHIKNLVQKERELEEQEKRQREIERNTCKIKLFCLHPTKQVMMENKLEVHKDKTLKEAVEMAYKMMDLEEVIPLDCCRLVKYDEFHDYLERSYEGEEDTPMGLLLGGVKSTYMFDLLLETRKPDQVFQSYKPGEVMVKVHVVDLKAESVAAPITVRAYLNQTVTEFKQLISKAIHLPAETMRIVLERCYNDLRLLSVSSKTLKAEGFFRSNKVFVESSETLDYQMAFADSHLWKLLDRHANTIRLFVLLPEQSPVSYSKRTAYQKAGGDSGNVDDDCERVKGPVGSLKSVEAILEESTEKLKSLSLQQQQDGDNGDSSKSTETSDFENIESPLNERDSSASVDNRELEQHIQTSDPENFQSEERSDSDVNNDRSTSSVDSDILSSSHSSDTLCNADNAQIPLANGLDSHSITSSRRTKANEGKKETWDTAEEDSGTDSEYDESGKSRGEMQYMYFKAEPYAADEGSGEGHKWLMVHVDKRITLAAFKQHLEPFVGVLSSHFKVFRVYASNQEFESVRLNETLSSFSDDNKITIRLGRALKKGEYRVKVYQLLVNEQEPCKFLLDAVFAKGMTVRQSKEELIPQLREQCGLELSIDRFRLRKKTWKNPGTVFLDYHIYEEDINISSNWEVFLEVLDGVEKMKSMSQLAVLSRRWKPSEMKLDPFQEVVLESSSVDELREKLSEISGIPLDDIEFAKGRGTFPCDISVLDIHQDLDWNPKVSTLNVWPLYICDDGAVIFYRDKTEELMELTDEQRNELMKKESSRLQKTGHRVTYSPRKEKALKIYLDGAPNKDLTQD
Outline: as §1

USP48 = target: T3, USP48 (UniProt Q86UV5)
T3 sequence (whole entry): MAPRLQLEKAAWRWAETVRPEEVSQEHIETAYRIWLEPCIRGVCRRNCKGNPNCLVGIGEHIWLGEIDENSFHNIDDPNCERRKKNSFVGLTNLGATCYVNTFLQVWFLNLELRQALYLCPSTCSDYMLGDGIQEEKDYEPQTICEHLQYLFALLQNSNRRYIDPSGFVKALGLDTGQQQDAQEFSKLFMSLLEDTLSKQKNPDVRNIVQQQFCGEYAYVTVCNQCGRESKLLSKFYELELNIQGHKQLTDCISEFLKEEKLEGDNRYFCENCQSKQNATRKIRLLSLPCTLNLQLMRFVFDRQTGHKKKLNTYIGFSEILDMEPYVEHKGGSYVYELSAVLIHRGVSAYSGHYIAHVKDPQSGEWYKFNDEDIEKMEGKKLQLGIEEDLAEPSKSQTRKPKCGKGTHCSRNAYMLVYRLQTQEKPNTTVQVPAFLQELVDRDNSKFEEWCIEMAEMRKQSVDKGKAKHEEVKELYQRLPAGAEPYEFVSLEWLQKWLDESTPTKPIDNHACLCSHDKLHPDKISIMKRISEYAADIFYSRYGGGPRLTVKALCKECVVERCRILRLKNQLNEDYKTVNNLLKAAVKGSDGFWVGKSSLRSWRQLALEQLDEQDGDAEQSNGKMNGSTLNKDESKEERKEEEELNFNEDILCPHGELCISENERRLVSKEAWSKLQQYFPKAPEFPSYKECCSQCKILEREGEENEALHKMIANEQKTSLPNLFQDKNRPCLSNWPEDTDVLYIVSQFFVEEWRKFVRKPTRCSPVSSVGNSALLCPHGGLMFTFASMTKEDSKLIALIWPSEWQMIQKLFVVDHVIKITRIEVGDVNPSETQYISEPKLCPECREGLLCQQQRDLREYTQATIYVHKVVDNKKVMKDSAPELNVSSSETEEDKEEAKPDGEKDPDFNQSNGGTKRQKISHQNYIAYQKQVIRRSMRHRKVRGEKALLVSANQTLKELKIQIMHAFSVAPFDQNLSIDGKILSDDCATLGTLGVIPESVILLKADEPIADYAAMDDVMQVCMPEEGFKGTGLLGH
Outline: as §1

USP5 = target: T4, USP5 (UniProt P45974)
T4 sequence (whole entry): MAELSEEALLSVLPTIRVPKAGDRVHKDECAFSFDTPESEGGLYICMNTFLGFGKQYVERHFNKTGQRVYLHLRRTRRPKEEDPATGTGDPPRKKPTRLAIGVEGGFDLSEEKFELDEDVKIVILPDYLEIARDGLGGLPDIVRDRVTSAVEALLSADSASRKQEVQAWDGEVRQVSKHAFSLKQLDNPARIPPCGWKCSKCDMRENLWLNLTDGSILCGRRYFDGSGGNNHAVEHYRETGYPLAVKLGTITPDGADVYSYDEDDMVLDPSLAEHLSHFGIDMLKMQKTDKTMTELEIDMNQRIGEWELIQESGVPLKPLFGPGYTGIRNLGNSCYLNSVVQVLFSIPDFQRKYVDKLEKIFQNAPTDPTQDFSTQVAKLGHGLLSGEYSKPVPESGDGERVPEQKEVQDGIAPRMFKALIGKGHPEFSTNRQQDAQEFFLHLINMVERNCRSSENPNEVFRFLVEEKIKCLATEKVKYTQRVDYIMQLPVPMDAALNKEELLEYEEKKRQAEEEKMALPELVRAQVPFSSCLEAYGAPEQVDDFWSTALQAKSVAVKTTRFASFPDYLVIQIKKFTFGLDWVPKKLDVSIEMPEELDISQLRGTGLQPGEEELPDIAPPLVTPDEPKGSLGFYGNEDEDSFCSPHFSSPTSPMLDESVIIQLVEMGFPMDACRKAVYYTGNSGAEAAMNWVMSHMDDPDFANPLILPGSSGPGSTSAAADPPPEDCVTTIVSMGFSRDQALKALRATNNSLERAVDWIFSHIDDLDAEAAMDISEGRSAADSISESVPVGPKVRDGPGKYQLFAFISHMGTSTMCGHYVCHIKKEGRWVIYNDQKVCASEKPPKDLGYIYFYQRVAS
Outline: as §1

USP54 = USP54 (UniProt Q70EL1)
Outline: as §1

USP7 = USP7 (UniProt Q93009)
Outline: as §1

USP8 = target: T5, USP8 (UniProt P40818)
T5 sequence (whole entry): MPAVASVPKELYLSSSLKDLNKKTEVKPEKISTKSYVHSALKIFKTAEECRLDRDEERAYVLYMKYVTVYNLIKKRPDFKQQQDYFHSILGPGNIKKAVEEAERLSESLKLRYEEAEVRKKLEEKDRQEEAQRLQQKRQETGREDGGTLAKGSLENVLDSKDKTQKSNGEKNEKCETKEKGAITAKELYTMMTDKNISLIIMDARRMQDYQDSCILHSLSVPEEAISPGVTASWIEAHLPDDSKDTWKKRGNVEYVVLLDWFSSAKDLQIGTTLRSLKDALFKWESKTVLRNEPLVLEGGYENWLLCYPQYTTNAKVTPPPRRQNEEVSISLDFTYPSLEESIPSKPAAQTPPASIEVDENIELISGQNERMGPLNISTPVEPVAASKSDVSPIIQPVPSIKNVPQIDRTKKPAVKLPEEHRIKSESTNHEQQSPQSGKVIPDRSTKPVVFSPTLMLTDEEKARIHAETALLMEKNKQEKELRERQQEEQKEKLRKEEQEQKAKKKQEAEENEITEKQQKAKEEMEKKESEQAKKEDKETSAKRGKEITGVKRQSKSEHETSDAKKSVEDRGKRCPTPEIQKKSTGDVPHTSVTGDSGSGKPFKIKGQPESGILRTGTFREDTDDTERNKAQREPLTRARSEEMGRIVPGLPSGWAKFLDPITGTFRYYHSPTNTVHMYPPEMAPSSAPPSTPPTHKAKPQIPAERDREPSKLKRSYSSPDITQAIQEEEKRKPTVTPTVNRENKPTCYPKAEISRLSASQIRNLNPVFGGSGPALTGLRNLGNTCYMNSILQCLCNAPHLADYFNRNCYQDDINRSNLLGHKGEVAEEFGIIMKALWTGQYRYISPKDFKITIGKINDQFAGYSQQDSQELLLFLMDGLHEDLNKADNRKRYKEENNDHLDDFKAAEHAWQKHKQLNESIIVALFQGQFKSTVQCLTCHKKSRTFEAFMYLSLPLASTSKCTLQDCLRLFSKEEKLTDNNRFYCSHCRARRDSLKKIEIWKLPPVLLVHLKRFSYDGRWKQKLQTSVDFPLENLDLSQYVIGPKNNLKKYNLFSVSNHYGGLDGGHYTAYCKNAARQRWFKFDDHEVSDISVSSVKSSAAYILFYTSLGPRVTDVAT
Outline: as §1

Measured: log2 ratio of Biotin-Ahx-Ub-VS probe labelling

Sequence of USP7 (Q93009 whole entry, looked up): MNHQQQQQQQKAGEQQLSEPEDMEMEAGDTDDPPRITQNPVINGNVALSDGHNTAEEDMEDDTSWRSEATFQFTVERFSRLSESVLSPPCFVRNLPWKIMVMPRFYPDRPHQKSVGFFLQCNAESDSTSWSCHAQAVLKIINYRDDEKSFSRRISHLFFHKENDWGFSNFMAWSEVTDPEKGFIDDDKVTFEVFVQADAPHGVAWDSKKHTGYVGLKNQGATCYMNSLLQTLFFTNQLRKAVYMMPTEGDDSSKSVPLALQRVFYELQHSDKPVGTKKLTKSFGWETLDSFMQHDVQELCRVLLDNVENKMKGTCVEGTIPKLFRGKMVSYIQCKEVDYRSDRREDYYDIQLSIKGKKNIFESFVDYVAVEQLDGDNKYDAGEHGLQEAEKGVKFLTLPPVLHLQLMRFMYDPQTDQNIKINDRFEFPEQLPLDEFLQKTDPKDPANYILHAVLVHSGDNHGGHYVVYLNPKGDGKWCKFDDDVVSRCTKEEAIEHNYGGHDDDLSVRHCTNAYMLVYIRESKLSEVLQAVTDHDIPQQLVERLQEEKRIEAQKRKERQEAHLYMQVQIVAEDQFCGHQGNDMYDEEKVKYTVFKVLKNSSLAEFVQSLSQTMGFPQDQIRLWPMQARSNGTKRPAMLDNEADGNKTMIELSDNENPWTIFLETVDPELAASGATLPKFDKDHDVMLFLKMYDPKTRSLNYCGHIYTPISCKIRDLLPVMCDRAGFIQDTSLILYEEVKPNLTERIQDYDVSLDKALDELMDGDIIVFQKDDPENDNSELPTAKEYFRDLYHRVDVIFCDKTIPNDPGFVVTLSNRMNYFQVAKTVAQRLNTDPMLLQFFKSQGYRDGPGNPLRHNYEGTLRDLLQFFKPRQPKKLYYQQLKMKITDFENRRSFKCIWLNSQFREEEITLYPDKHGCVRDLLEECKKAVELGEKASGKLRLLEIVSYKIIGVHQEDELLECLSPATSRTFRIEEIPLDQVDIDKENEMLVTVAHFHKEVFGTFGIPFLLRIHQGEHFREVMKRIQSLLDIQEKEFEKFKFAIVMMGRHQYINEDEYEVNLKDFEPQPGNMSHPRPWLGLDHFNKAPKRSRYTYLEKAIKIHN
Sequence of USP46 (P62068 whole entry): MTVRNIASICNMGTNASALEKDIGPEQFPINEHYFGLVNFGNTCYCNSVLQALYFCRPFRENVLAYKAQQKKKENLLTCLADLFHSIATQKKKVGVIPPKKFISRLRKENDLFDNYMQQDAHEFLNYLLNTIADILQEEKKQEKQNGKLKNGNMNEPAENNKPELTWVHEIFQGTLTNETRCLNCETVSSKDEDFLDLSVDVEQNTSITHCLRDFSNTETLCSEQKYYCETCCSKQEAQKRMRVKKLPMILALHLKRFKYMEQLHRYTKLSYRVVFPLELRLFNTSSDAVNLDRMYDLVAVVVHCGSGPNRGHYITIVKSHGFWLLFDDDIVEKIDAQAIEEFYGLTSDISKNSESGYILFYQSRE
Sequence of USP54 (Q70EL1 whole entry): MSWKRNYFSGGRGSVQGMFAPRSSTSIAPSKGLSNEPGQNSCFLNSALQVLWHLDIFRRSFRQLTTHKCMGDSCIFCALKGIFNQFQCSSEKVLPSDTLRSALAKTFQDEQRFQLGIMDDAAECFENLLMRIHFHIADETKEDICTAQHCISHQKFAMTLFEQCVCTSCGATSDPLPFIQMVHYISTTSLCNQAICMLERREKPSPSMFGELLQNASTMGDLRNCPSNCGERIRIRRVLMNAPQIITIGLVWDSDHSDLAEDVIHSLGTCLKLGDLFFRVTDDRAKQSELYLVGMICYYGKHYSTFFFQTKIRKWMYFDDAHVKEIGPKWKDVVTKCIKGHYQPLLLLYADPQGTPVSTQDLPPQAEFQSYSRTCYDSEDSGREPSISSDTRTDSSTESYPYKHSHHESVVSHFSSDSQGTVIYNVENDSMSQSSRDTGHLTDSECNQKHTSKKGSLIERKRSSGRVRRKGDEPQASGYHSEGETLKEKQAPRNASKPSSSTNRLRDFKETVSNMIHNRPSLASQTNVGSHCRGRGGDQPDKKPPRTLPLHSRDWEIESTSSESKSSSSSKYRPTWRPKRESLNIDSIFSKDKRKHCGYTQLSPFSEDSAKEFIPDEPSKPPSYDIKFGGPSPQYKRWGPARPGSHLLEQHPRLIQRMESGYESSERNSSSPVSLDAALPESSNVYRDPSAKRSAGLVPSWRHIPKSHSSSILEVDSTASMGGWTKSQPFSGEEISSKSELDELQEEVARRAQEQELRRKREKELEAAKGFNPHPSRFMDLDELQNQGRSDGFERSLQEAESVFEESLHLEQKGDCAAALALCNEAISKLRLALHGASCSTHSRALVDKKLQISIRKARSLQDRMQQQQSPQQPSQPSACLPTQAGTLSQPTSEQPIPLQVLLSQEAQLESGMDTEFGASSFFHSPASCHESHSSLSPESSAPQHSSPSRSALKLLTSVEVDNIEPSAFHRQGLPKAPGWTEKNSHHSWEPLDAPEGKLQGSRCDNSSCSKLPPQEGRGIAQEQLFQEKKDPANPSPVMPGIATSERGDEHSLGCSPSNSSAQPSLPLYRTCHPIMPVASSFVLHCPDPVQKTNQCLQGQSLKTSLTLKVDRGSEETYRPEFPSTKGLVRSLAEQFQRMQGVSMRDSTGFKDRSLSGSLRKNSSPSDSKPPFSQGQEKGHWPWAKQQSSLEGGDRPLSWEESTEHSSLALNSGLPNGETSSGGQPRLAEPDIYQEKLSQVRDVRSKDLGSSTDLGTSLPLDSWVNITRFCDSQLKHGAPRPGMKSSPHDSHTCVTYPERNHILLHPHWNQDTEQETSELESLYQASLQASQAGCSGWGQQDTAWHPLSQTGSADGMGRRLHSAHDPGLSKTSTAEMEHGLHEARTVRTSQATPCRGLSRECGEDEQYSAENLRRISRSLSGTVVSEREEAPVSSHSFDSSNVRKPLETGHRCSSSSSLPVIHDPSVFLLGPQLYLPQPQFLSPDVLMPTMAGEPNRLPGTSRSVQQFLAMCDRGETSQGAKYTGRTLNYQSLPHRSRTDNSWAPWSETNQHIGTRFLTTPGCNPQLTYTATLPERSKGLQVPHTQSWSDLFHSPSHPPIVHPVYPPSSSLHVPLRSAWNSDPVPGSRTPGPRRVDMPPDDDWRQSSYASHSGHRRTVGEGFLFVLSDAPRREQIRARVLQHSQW

Cc1ccc(CN(CCO)C(=O)CCl)cc1
inactive: USP42 -0.148 | USP46 -0.105 | USP47 -0.828 | USP48 -0.292 | USP5 -0.134 | USP54 0.222 | USP7 -0.788 | USP8 -0.664

Reference: the supplement of paper PMC11732987, “Enantioselective OTUD7B fragment discovery through chemoproteomics screening and high-throughput optimisation” (Communications Chemistry, 2025)
